Tested on: PPARgamma LBD (GAL4 fusion)
Assay: luciferase reporter transactivation, fold of solvent control; higher = stronger receptor activation
Details: HEK293T, exposure time: 24 h
Description: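 HEK293T cells were transiently transfected with a GAL4-DBD fused to the ligand-binding domain of a human nuclear receptor (PPARα, PPARγ, PPARδ, FXR, LXRα, PXR, RARα or CAR), the GAL4-(UAS)5-TK firefly luciferase reporter and a Renilla luciferase normalisation plasmid. Cells were exposed to compound for 24 h in 0.5% DMSO. Firefly/Renilla luciferase was expressed as fold of the solvent control (=1). Values are the mean of 2-3 biological replicates; receptor agonists were used as positive controls.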

| SMILES | luciferase reporter transactivation (concentration: 1 µM) | luciferase reporter transactivation (concentration: 5 µM) | luciferase reporter transactivation (concentration: 10 µM) | luciferase reporter transactivation (concentration: 25 µM) | luciferase reporter transactivation (concentration: 50 µM) | luciferase reporter transactivation (concentration: 100 µM) | luciferase reporter transactivation (concentration: 250 µM) | luciferase reporter transactivation (concentration: 500 µM) |
| --- | --- | --- | --- | --- | --- | --- | --- | --- |
| O=S(=O)(O)CCC(F)(F)C(F)(F)C(F)(F)C(F)(F)C(F)(F)C(F)(F)F [6:2 fluorotelomer sulfonic acid] | 1.45 | 1.66 | 1.6 | 1.57 | 1.9 | 2.81 |  |  |
| OCCC(F)(F)C(F)(F)C(F)(F)C(F)(F)C(F)(F)C(F)(F)F [6:2 fluorotelomer alcohol] | 1.1 | 1 | 0.973 | 1.1 | 1.09 | 0.563 | 1.25 | 1.1 |
| O=C(O)C(F)(F)C(F)(F)C(F)(F)C(F)(F)F [perfluoropentanoic acid] | 1.01 | 1.01 | 0.918 | 0.953 | 0.925 | 0.858 | 0.947 | 1.11 |
| O=S(=O)(O)CCC(F)(F)C(F)(F)C(F)(F)C(F)(F)C(F)(F)C(F)(F)C(F)(F)C(F)(F)F [8:2 fluorotelomer sulfonic acid] | 0.851 | 0.861 | 0.922 | 0.905 | 1.04 | 1.31 | 1.04 | 0.846 |
| Cc1c(C)c2c(c(C)c1O)CCC(C)(COc1ccc(CC3SC(=O)NC3=O)cc1)O2 (stereo unspecified) [troglitazone] |  |  | 27.7 |  |  |  |  |  |

Source: the supplement of paper PMC11402862
